Molecules are shown by their SMILES. This is part of a sample that, as a whole, favours compounds with a hit. Of some 83,000 tested, about 20% had one in any assay.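 Single-concentration screen, 48 h exposure, 96-well plates. Endpoint: percent growth. Below 10 = active.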 Values without a mark were called inactive. Calls of active or inactive are those of the source.

The test system of the test is HL-60(TB) leukemia. As to the kind of experiment: NCI-60 one-dose screen, 48 h (100 = growth as untreated, 0 = no growth, -100 = all killed). Particulars: 10 µM unless noted.

For `CCNC(=S)n1nc(SC)c(C(=O)OCC)c1N`, the growth is 100%. The same measure for `Cn1c(=O)c(C#N)c(-c2ccco2)n2c(S(=O)(=O)Cc3ccccc3)nnc12`: 103%; for `O=C(/C(=C/c1ccc([N+](=O)[O-])cc1)c1ccccc1)c1ccccc1`: 16.9%.

On to `Cc1nn(-c2ccccc2)nc1C(=O)Nc1ccccc1C(=O)NCC1CC1`, for which the growth was 95.8%.

`COc1ccc(-c2oc3cc(O)c(OC)c(O)c3c(=O)c2OC)cc1O`: the growth was -8.34% (active). As to `Cc1ccc2c(c1)c(-c1nc(-c3c[nH]c4ncccc34)cs1)cn2C`, the growth was 84.1%. The figure for `Oc1ccccc1-c1nnc(Cn2c(Cc3cccc4ccccc34)nc3ccccc32)o1` is 96%. The same measure for `CNc1ccc(CSc2ccc(Cl)cc2)cc1`: 5.59% (active); for `CC12CCC3C4(C)COC(c5ccco5)OC4CCC3(C)C1CC(C1=CCOC1=O)O2` (centres undefined): 98.3%. The same measure for `COc1cnc2c(c1)C(=O)c1c-2n(CCCN2CCN(CCO)CC2)c(=O)c2cc([N+](=O)[O-])ccc12`: 12.7%. On to `C/C(O)=C(/C=N/C(=S)Nc1ccccc1)C(=O)Nc1ccccc1C`, for which the growth is 94.7%. The figure for `COc1cccc(C2C3=C(COC3=O)N(CCO)c3cc4c(cc32)OCCO4)c1` (centres undefined) is -16.1% (active); for `Brc1ccc(-c2[nH]ncc2-c2c[nH]c3ccccc23)cc1` it is 80.7%. With `O=C1CCC(N2C(=O)c3cccc(NCCCC4CCN(CCNC(=O)c5cc6c(o5)C(=O)c5ccccc5C6=O)CC4)c3C2=O)C(=O)N1` (centres undefined), the growth was 6.69% (active).

With `O=C1OCc2cccc3cccc1c23`, the growth was 84.9%. The figure for `CC(=O)OCC1OC(n2cnc3c(=S)nc(N)[nH]c32)C(OC(C)=O)C1OC(C)=O` (centres undefined) is 81.2%; for `COc1ccc2[nH]c(C(=O)OCc3ccc4c(Br)cc(Br)c(O)c4n3)cc2c1` it is -32.7% (active). The same measure for `C=CCc1cc(C)ccc1NC(C(=O)NCC(=O)OC)c1ccccc1` (centres undefined): 103%; for `CCOC(=O)/C(C#N)=C(/CC)OCC`: 95%; for `C[C@H]1Oc2cc(cnc2N)-c2c(nn(C)c2C#N)CN(C)C(=O)c2ccc(F)cc21`: 77%. Take `CCCCOc1ccc(NC(=O)Nc2nnc(C)s2)cc1`: the growth is 80.7%. The same measure for `CCO/C=N/C1=C(C#N)C(c2ccc(OC)cc2)c2c(c3ccccc3n(C)c2=O)O1` (centres undefined): 102%; for `O=C(C[P+](c1ccccc1)(c1ccccc1)c1ccccc1)c1ccccc1`: 93.1%; for `O=C(Cn1cncn1)Nc1ccc(-c2nc3ccccc3s2)cc1`: 102%. The figure for `Nc1nc(N(Cc2ccccc2)c2ccccc2)c2cn[nH]c2n1` is 32.8%; for `CC(=S)Nc1ccccc1` it is 103%; for `COc1ccc(-c2nc3c(c(=O)n2C(C)=O)C(c2ccc(Cl)cc2)c2sc4c(Cl)cccc4c2O3)cc1` (centres undefined) it is -14% (active). The figure for `c1ccc2c(-c3nc(N4CCOCC4)c4c5c(sc4n3)CCCCCC5)cccc2c1` is 114%. Take `CC(C)c1ccc(NC(=O)Nc2ccc(NC(=O)c3ccccc3N)cc2)cc1`: the growth was 50.1%. The same measure for `COc1cc(/C=C2\C(=O)N(CC(O)COc3cc(O)c4c(=O)cc(-c5ccccc5)oc4c3)c3ccccc32)cc(OC)c1O` (centres undefined): 80.5%; for `CC[C@]1(O)C[C@@H]2CN(CCc3c([nH]c4ccccc34)[C@@](C(=O)OC)(c3cc4c(cc3OC)N(C)[C@H]3[C@@](O)(C(=O)OC)[C@H](OC(=O)CCCBr)[C@]5(CC)C=CCN6CC[C@]43[C@@H]65)C2)C1`: -21.2% (active); for `CCC1CCc2nc3sc(C(=O)Nc4ccccc4C)c(N)c3cc2C1` (centres undefined): 2.97% (active). The same measure for `O=C(CCl)Oc1ccc([N+](=O)[O-])cc1`: 107%; for `COc1cc(C2C(C#N)=C(N)Oc3cc4c(cc32)OCO4)cc2c1OCO2` (centres undefined): -43% (active); for `Nc1ncnc2c1N=C(c1ccc(F)cc1)CC(c1cccc(Nc3ccnc4cc(Cl)ccc34)c1)N2` (centres undefined): 83.6%. The figure for `O=C(Nc1ncc(Cc2cc(C(F)(F)F)ccc2Cl)s1)c1cccs1` is 30.6%. For `O=C1c2c(c3c4cc(Br)ccc4[nH]c3c3ccc4ccccc4c23)C(=O)N1O`, the growth is 116%. The figure for `CCNc1nc2c(cnn2C)c(=O)[nH]1` is 94.3%; for `O=C(Nc1ccc(Cl)cc1)N1NC(c2ccc(Cl)cc2)C=C1c1ccccc1` (centres undefined) it is 80.3%.

Values taken from PubChem BioAssay (NCI).
